aSyn 5UTR inh = MLPCN primary screen, SNCA 5' untranslated region; alpha-synuclein 5'UTR reporter, inhibitor activity; inhibition, % (tested at 7.5 µM); 0.82% of 300,000 active; in the data active = inhibition above about 60%;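 also: H4 neuroglioblastoma cells stably carrying SNCA 5'UTR luciferase fusion; 0% = DMSO wells and 100% = positive control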
CSC inhib = cancer stem cell viability inhibitors, primary screen, luminescence | inhibition, % at 7.5 µM | 1.1% of 300,000 active | cancer stem cell-like cells viability; in the data active = inhibition above about 75%; tested in HMLE shEcad cells
Jurkat NFkB inh = inhibitors of induced NF-kB luciferase reporter, primary screen, TCR NF-kB activation inhibitor project, cell-based, luminescence, uHTS. Jurkat, PMA/ionomycin-induced NF-kB luciferase reporter. inhibition, % at 4 µM. 0.53% of 330,000 active; in the data active = inhibition above about 50%
Gli-Sufu block = Gli-Sufu pathway antagonists, primary screen, luciferase luminescence, Sufu-KO-LIGHT cells, uHTS; Sufu-KO-LIGHT fibroblasts, Gli luciferase reporter luminescence; inhibition, % at 5 µM; 0.74% of 340,000 active;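 active = inhibition above about 55%, limit read from the data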;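 also: 0% = DMSO-treated cells and 100% = wells with medium but no cells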
Mdm2 MdmX PPI = inhibitors of human Mdm2-MdmX association, primary screen, cell-based, luminescence, split luciferase, SaOS-2, uHTS. Protein Mdm4 (Homo sapiens) + E3 ubiquitin-protein ligase Mdm2 (Homo sapiens), …. SaOS-2 split-luciferase Mdm2/MdmX complementation. inhibition, % at 8 µM. 3% of 330,000 active;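 active = inhibition of at least 50% at 8 µM in the primary screen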
Target sequence (O15151 whole entry, looked up): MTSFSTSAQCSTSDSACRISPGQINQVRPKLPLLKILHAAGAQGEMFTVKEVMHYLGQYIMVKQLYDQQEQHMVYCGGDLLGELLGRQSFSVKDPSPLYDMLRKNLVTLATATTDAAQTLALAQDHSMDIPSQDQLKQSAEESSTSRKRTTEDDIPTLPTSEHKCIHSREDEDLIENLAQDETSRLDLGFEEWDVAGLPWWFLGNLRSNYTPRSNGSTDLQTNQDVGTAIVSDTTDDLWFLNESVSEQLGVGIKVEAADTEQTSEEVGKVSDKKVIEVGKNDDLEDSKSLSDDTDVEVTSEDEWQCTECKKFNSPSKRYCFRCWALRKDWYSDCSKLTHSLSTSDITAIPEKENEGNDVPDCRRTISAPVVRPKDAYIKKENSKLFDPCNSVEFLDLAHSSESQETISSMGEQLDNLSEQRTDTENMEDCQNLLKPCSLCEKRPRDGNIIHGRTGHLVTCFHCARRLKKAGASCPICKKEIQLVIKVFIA
Target sequence (Q00987 whole entry, looked up): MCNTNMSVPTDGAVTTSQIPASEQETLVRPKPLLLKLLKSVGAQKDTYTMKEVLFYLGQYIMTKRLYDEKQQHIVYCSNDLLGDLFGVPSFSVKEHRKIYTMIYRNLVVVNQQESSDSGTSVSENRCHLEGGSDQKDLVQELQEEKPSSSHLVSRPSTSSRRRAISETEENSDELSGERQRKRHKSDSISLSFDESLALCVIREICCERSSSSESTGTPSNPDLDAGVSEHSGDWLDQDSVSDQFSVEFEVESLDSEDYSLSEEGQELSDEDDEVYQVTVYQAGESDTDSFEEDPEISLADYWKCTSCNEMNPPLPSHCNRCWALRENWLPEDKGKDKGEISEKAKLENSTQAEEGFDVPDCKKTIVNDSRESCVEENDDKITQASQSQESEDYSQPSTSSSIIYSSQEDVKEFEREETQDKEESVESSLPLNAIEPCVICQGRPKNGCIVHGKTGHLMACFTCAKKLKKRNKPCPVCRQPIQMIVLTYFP
697 NFkB inh = inhibitors of PMA/ionomycin-induced NF-kB reporter, 697 cells, primary screen, B-cell NF-kB inhibitor project, cell-based, luminescence, uHTS; AID 435022, 2010; 0.33% of 330,000 active; inhibition, % at 4 µM; 697 B-cell NF-kB luciferase reporter, 16 h; in the data active = inhibition above about 35%
Jurkat NFkB conf = PMA/ionomycin-induced NF-kB reporter inhibitors, Jurkat retest, confirmation, T-cell NF-kB inhibitor project, cell-based, luminescence, single concentration | shares compounds with Jurkat NFkB inh | Jurkat NF-kB luciferase, 16 h | inhibition, % at 4 µM | 27% of 2,700 active;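 active = inhibition reaching about 45% at 4 µM in either replicate, limit read from the data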;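 also: plate controls were PMA/ionomycin stimulated DMSO wells for no effect and unstimulated DMSO wells for full effect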
Mdm2 MdmX conf = Mdm2-MdmX complex disruptors, retested hits, confirmation, luminescence, single concentration. shares compounds with Mdm2 MdmX PPI. Mdm2-MdmX binding, luminescent assay. inhibition, % at 8 µM. 55% of 10,000 active. AID 489028, 2010; in the data active = inhibition above about 40%
Full FLuc ctr = full-length luciferase signal inhibition, confirmation, counter-screen for Mdm2/MdmX interaction inhibitor project, cell-based, single concentration, SaOS-2; shares compounds with Mdm2 MdmX PPI; SaOS-2 full-length luciferase counterscreen, luminescence; inhibition, % at 8 µM; 77% of 6,200 active;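 active = mean inhibition at 8 µM reaching about 37%, which flags the compound as non-specific, limit read from the data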;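 also: p53-null SaOS-2 cells with luciferase driven by a doxycycline-inducible promoter; compound on cells about two nights before reading with doxycycline added after day one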
Gli antag conf = Gli-SUFU pathway antagonists, confirmation, single concentration, luciferase luminescence, Sufu-KO-LIGHT cells; shares compounds with Gli-Sufu block; inhibition, % at 5 µM; Gli luciferase reporter; 40% of 2,500 active;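 active = mean inhibition at 5 µM reaching about 45%, limit read from the data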;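 also: plate controls were DMSO-treated cells for no effect and wells lacking cells for full effect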
Gli cytotox = cytotoxicity in Sufu-KO-LIGHT cells, confirmation, cytotoxicity control for Gli-SUFU antagonist project, cell-based, ATP luminescence, single concentration | shares compounds with Gli-Sufu block | 32% of 2,500 active | cytotoxicity, % at 5 µM;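 active = mean cytotoxicity at 5 µM above about 25%, limit read from the data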;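 also: cells exposed to compound overnight for roughly 16 to 18 hours; plate controls were DMSO wells with cells for no effect and medium without cells for full effect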
Wnt3a counter = Wnt3a reporter signal inhibition, confirmation, counter-screen for Gli-SUFU antagonist project, Wnt-LIGHT cells, luminescence, single concentration; shares compounds with Gli-Sufu block; Wnt3a-driven luciferase reporter; inhibition, % at 6.25 µM; 20% of 2,500 active;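 active = mean inhibition above about 25%, limit read from the data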
* = called active by the depositor. Rows were chosen to be rich in hits. Some 4.5% of all compounds tested hit in one or more screens of this group.

Results for CC(=O)c1ccc(OCCCC(=O)Nc2cccc(-c3nn[nH]n3)c2)cc1 ?
aSyn 5UTR inh: 21; CSC inhib: 10; Jurkat NFkB inh: 0; Gli-Sufu block: -10; Mdm2 MdmX PPI: 15; 697 NFkB inh: 8

How did CCCCCCCOc1ccc(OC(=O)c2cccnc2)cc1 do in these assays?
aSyn 5UTR inh: 23; CSC inhib: 96*; Jurkat NFkB inh: 85*; Gli-Sufu block: 74*; Mdm2 MdmX PPI: 26; 697 NFkB inh: -139; Jurkat NFkB conf: 53*; Gli antag conf: 60*; Gli cytotox: 20; Wnt3a counter: -8

Results for COc1ccc(NS(=O)(=O)c2ccc(-c3cnc(C4CC4)o3)cc2)cc1OC ?
aSyn 5UTR inh: 41; CSC inhib: 62; Jurkat NFkB inh: 57*; Gli-Sufu block: 72*; Mdm2 MdmX PPI: 57*; 697 NFkB inh: 17; Jurkat NFkB conf: 68*; Mdm2 MdmX conf: 56*; Full FLuc ctr: 47*; Gli antag conf: 71*; Gli cytotox: 59*; Wnt3a counter: 29*

Results for CC1=Nc2cc(C(=O)NCC3CCCO3)ccc2Sc2ccc(C)cc21 (stereo not drawn) ?
aSyn 5UTR inh: 44; CSC inhib: -16; Jurkat NFkB inh: 49; Gli-Sufu block: 6; Mdm2 MdmX PPI: 49; 697 NFkB inh: -37

What do the screens show for `CC(=O)Nc1ccc(Oc2cc(NC(C)=O)cc([N+](=O)[O-])c2)cc1`?
aSyn 5UTR inh: 19; CSC inhib: -22; Jurkat NFkB inh: 7; Gli-Sufu block: 2; Mdm2 MdmX PPI: -16; 697 NFkB inh: 14

What do the screens show for `O=C1CC(C(=O)NC2CCCCC2)C(c2ccccc2)O1` (stereo not drawn)?
aSyn 5UTR inh: -5; CSC inhib: -1; Jurkat NFkB inh: 0; Mdm2 MdmX PPI: 14; 697 NFkB inh: 11

Results for O=S(=O)(Nc1ccc(F)cc1Cl)c1ccc(-c2cnc(C3CC3)o2)cc1 ?
aSyn 5UTR inh: 68*; Jurkat NFkB inh: 52*; Gli-Sufu block: 54; Mdm2 MdmX PPI: 56*; 697 NFkB inh: -26; Jurkat NFkB conf: 52*; Mdm2 MdmX conf: 61*; Full FLuc ctr: 66*; Gli antag conf: 25; Gli cytotox: 50*; Wnt3a counter: -34

What do the screens show for `CCC1(C)Cc2ccccc2-c2nc(SCC(N)=O)[nH]c(=O)c21` (stereo not drawn)?
aSyn 5UTR inh: 2; Jurkat NFkB inh: 9; Mdm2 MdmX PPI: -13; 697 NFkB inh: 14

How did Cc1ccc(-c2cc(-c3ccccc3[N+](=O)[O-])[nH]n2)c(O)c1 do in these assays?
aSyn 5UTR inh: -343; CSC inhib: -8; Jurkat NFkB inh: -106; Gli-Sufu block: -52; Mdm2 MdmX PPI: -77; 697 NFkB inh: -68

Results for COc1ccc(-c2c(C#N)c(N)nc3c2CCc2ccccc2-3)cc1OC ?
aSyn 5UTR inh: -40; CSC inhib: 53; Jurkat NFkB inh: 67*; Gli-Sufu block: 54; Mdm2 MdmX PPI: 89*; 697 NFkB inh: 24; Jurkat NFkB conf: 44; Mdm2 MdmX conf: 85*; Full FLuc ctr: 50*; Gli antag conf: 56*; Gli cytotox: 18; Wnt3a counter: -8

Results for CCC(C)N(C(=O)CSc1nc(C)c(C)c(C)c1C#N)C1CCS(=O)(=O)C1 (stereo not drawn) ?
Jurkat NFkB inh: -5; Gli-Sufu block: 54; Mdm2 MdmX PPI: -33; 697 NFkB inh: 7; Gli antag conf: 11; Gli cytotox: 7; Wnt3a counter: -23

How did Cc1nnc(NC(=O)CCS(=O)(=O)c2ccccc2)s1 do in these assays?
aSyn 5UTR inh: -27; CSC inhib: -6; Jurkat NFkB inh: 11; Gli-Sufu block: 13; Mdm2 MdmX PPI: 32; 697 NFkB inh: 6

What do the screens show for `Cc1ccc(OCC(=O)c2cc(C)n(-c3ccccc3)c2C)c([N+](=O)[O-])n1`?
aSyn 5UTR inh: 68*; CSC inhib: 0; Jurkat NFkB inh: 76*; Gli-Sufu block: 70*; Mdm2 MdmX PPI: 37; 697 NFkB inh: 12; Jurkat NFkB conf: 11; Gli antag conf: 74*; Gli cytotox: 16; Wnt3a counter: 87*

Results for Clc1ccc(-c2nc3cnccn3c2NC2CCCC2)cc1 ?
aSyn 5UTR inh: 7; CSC inhib: 18; Jurkat NFkB inh: -16; Gli-Sufu block: 7; Mdm2 MdmX PPI: 14; 697 NFkB inh: -41

How did Cc1c(C(=O)N2CCCCCC2)c(S(=O)(=O)Nc2ccccc2F)c(C)n1C do in these assays?
aSyn 5UTR inh: -4; CSC inhib: -8; Jurkat NFkB inh: -12; Gli-Sufu block: 51; Mdm2 MdmX PPI: -16; 697 NFkB inh: -33; Gli antag conf: 24; Gli cytotox: 20; Wnt3a counter: 8

How did O=C(N/N=C/c1ccc(O)cc1)c1[nH]c2ccc(Br)cc2c1-c1ccccc1 do in these assays?
aSyn 5UTR inh: 8; CSC inhib: 51; Jurkat NFkB inh: 60*; Gli-Sufu block: 63*; Mdm2 MdmX PPI: 67*; 697 NFkB inh: -3; Jurkat NFkB conf: 31; Mdm2 MdmX conf: 56*; Full FLuc ctr: 92*; Gli antag conf: 63*; Gli cytotox: 72*; Wnt3a counter: 17

Source: PubChem
